In PubChem BioAssay (NCI) one finds growth data, which are given here for 18 compounds.

Several values for one entry are separate records, joined by “and”; a condition that tells them apart may be missing. Equal values may be shown once. About 83,000 compounds went through this panel and 20% of them were active in at least one assay; those are over-represented in the sample as a whole.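 The test compound was applied at a single concentration to cells in 96-well plates for 48 hours, and percent growth was recorded.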 Values without a mark were called inactive. Activity calls are given as the source filed them. How the source made its calls: active means growth percent below 10; inactive means the rest.

Among the test systems are T-47D breast; BT-549 breast; MDA-MB-435 melanoma; SW-620 colon; MCF7 breast; HCT-116 colon; HCC-2998 colon; KM12 colon.
Holding throughout (test): NCI-60 one-dose screen, 48 h (100 = growth as untreated, 0 = no growth, -100 = all killed)
Holding throughout (conditions): 10 µM unless noted

Take `CC1CCC(=O)N1c1ccc(N)cc1` (stereo not drawn): the growth was 81.9% in the assay on T-47D breast; 99.9% in the assay on BT-549 breast; 109% in the assay with MDA-MB-435 melanoma; 114% with SW-620 colon; 97.6% in the assay on MCF7 breast; 101% in the assay on HCT-116 colon. Further, the growth in the assay on HCC-2998 colon was 98.8%; in the assay on KM12 colon, 102%.
`COCCCNC1=C(C#N)C(=O)NC(c2cccs2)S1` (stereo not drawn): the growth is 89% in the assay on T-47D breast; 96% with BT-549 breast; 95.9% in the assay with MDA-MB-435 melanoma; 113% in the assay on SW-620 colon; 89.6% with MCF7 breast; 103% with HCT-116 colon. Moreover, the growth with HCC-2998 colon and in the assay on KM12 colon was 108% each time.
As for `CCN(C)c1ccccc1`, the growth is 105% with T-47D breast; 84.2% with BT-549 breast; 104% in the assay on MDA-MB-435 melanoma; 110% in the assay with SW-620 colon; 90.7% in the assay on MCF7 breast; 106% in the assay with HCT-116 colon. In addition, the results for the growth with HCC-2998 colon and with KM12 colon were 107% and 109%, respectively.
For `O=c1[nH]c(=S)[nH]n1C(=S)n1[nH]c(=S)[nH]c1=O`, the growth is 92% with T-47D breast; 108% in the assay with BT-549 breast; 110% with MDA-MB-435 melanoma; 98.5% in the assay on SW-620 colon; 91.8% in the assay on MCF7 breast; 102% with HCT-116 colon. The results for the growth in the assay with HCC-2998 colon and in the assay with KM12 colon were 99.6% and 98.4%, respectively.
`CCOC(=N)c1ccc(C(=N)OCC)cc1`: the growth in the assay on T-47D breast was 84%; with BT-549 breast it was 98.2%; with MDA-MB-435 melanoma it was 114%; in the assay with SW-620 colon it was 119%; with MCF7 breast, 92.3%; in the assay on HCT-116 colon, 96%. In addition, the results for the growth in the assay on HCC-2998 colon and in the assay with KM12 colon were 109% and 105%, respectively.
On to `CCn1c2ccc(N(C)C)cc2c2cc(N(C)C)ccc21`, for which the growth in the assay on T-47D breast was 88.2%; in the assay on BT-549 breast it was 96.6%; in the assay on MDA-MB-435 melanoma, 111%; in the assay on SW-620 colon, 96.2%; in the assay on MCF7 breast, 86.4%; with HCT-116 colon, 101%. The growth with HCC-2998 colon is 99.2%; with KM12 colon, 92.8%.
For `Cc1cc2nc3ccc(=[N+](C)C)cc-3sc2cc1N`, the growth in the assay on T-47D breast was -25.1% (active) and 1.21% (active); in the assay with BT-549 breast, 48.9% and 50.4%; in the assay on MDA-MB-435 melanoma it was -68.9% (active) and -41.4% (active); in the assay on SW-620 colon, -19.7% (active) and -9.28% (active); with MCF7 breast, -3.34% (active) and -28.7% (active); in the assay with HCT-116 colon, -22.8% (active) and 4.49% (active). For the same compound, the growth is 18.8% in the assay on HCC-2998 colon; 5.96% (active) and -2.21% (active) with KM12 colon.
On to `O=C1Cc2ccccc2C(=O)N1`, for which the growth was 71.1% with T-47D breast; 101% in the assay with BT-549 breast; 99.4% with MDA-MB-435 melanoma; 56.6% in the assay on SW-620 colon; 56.8% in the assay on MCF7 breast; 6.29% (active) in the assay on HCT-116 colon. In addition, the growth in the assay with HCC-2998 colon is 103%; in the assay with KM12 colon, 102%.
Turning to `O=C1CCC(=O)N1CC1CC2CCC1C2` (stereo not drawn), the growth in the assay on T-47D breast was 100% and 79.2%; in the assay on BT-549 breast it was 90.1%; in the assay on MDA-MB-435 melanoma it was 93.3% and 95.9%; in the assay on SW-620 colon it was 104% and 100%; in the assay on MCF7 breast it was 99% and 95.9%; in the assay with HCT-116 colon, 106% and 90.5%. Also, the growth was 106% in the assay on HCC-2998 colon; 107% and 100% in the assay with KM12 colon.
For the compound `Cc1cc(O)c(C(C)C)cc1N=O`, the growth in the assay with T-47D breast was 82.5% and 90.9%; with BT-549 breast it was 114% and 95.9%; in the assay on MDA-MB-435 melanoma, 99.5% and 117%; in the assay with SW-620 colon, 123% and 104%; in the assay with MCF7 breast, 90.8% and 94.9%; in the assay with HCT-116 colon, 94.4% and 93.8%. In addition, the growth in the assay with HCC-2998 colon is 98.1% and 102%; with KM12 colon, 109% and 110%.
Take `CCc1ccc(OC(=O)CCl)cc1`: the growth with T-47D breast was 100%; in the assay with BT-549 breast, 109%; in the assay with MDA-MB-435 melanoma, 100%; with SW-620 colon, 109%; in the assay on MCF7 breast, 103%; with HCT-116 colon, 102%. In addition, the growth in the assay on HCC-2998 colon was 104%; in the assay with KM12 colon, 95%.
Regarding `CCCCNC(=O)c1ccccc1C`, the growth in the assay on T-47D breast was 96.9%; in the assay on BT-549 breast, 94.1%; in the assay on MDA-MB-435 melanoma, 97.9%; in the assay with SW-620 colon, 104%; with MCF7 breast, 89.8%; in the assay on HCT-116 colon it was 90.2%. The growth with HCC-2998 colon was 88.3%; in the assay with KM12 colon it was 101%.
For the compound `OCCSc1ccc(Cl)cc1`, the growth in the assay on T-47D breast was 101% and 72.3%; in the assay on BT-549 breast it was 111% and 94.7%; with MDA-MB-435 melanoma, 103% and 106%; in the assay on SW-620 colon, 104%; with MCF7 breast, 106% and 89.3%; in the assay with HCT-116 colon, 110% and 94.4%. Besides, the growth in the assay on HCC-2998 colon is 106% and 108%; in the assay with KM12 colon, 117% and 102%.
`CCOC(=O)c1ccc(N2C(=O)C(Cl)(c3ccccc3)C2c2ccco2)cc1` (stereo not drawn): the growth with T-47D breast was 30.4%; in the assay on BT-549 breast, 76.5%; with MDA-MB-435 melanoma, 93.4%; in the assay with SW-620 colon, 77.6%; in the assay on MCF7 breast it was 62.4%; in the assay with HCT-116 colon, 54%. Besides, the growth in the assay on HCC-2998 colon was 95.8%; in the assay on KM12 colon, 83.5%.
Regarding `COC(=O)CCOc1ccccc1`, the growth in the assay with T-47D breast is 103%; in the assay with BT-549 breast, 91.7%; with MDA-MB-435 melanoma, 109%; with SW-620 colon it was 107%; with MCF7 breast it was 89.3%; in the assay with HCT-116 colon, 103%. Further, the growth in the assay with HCC-2998 colon was 91%; in the assay on KM12 colon, 102%.
Consider `CC1(CO)CCCC1NCCNC1CCCC1(C)CO` (stereo not drawn), for which the growth with T-47D breast is 97.8% and 106%; with BT-549 breast, 98.7% and 113%; with MDA-MB-435 melanoma it was 98.4% and 102%; in the assay with SW-620 colon, 104% and 101%; with MCF7 breast it was 94% and 95.3%; with HCT-116 colon, 88.6% and 102%. In the assay on KM12 colon, the growth was 122% and 100%.
Consider `CC(C)(C(=O)c1cccnc1)c1cccnc1`, for which the growth in the assay with T-47D breast was 96.2% and 111%; with BT-549 breast, 103% and 136%; in the assay with MDA-MB-435 melanoma, 98.6% and 122%; in the assay with SW-620 colon, 105% and 106%; in the assay with MCF7 breast, 102% and 93.8%; in the assay with HCT-116 colon, 108% and 111%. Further, the growth is 102% in the assay on HCC-2998 colon; 101% and 113% in the assay on KM12 colon.
As for `CC(C)(C)OC(=O)c1ccc(NCc2cc(O)ccc2O)cc1`, the growth is -67.5% (active) in the assay on T-47D breast; -17.6% (active) with BT-549 breast; 20% in the assay on MDA-MB-435 melanoma; 18.9% in the assay on SW-620 colon; 29.5% in the assay on MCF7 breast; 36.2% with HCT-116 colon. For the same compound, the growth in the assay with HCC-2998 colon is 113%; in the assay with KM12 colon it was 8.14% (active).
